# Calls of active or inactive are those of the source. The calls were made as follows: active = hit-call score of the fitted dose curve at least 0.9, where 1 is the maximum; inactive = score below 0.9.
# Assays:
# Details in all cases: mRNA level, 48 h; actives raise or lower the signal
# [1] = read-out: growth arrest and DNA damage 45 (GADD45A), GADD45A (gene 1647); test: LTEA_HepaRG_GADD45A: Life Technologies and Expression Analysis (LTEA) Assay for growth arrest and DNA damage 45 (GADD45A) using HepaRG (AID 2283458)
# How it was run: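 Differentiated HepaRG cells exposed 48 h in serum-free induction medium to 8 concentrations, top 100 uM in half-log steps, 0.5% DMSO. GADD45A mRNA quantified by qRT-PCR, normalized to ACTB, GAPDH and POLR2A; bidirectional fit versus DMSO.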
# [2] = read-out: Forkhead box O3 (FOXO3), FOXO3 (gene 2309); test: LTEA_HepaRG_FOXO3: Life Technologies and Expression Analysis (LTEA) Assay for Forkhead box O3 (FOXO3) using HepaRG (AID 2283459)
# How it was run: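 Differentiated human HepaRG cells in serum-free induction medium were exposed in duplicate for 48 h to eight half-log concentrations up to 100 uM in 0.5% DMSO. FOXO3 mRNA was quantified by qRT-PCR, normalized to ACTB, GAPDH and POLR2A, with bidirectional fitting versus DMSO.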
# [3] = read-out: ABC Transporter (ABCB1), ABCB1 (gene 5243); test: LTEA_HepaRG_ABCB1: Life Technologies and Expression Analysis (LTEA) Assay for ABC Transporter (ABCB1) using HepaRG (AID 2283460)
# How it was run: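 Differentiated human HepaRG cells, plated 48 h then switched to serum-free induction medium, were exposed in duplicate to eight half-log concentrations up to 100 uM in 0.5% DMSO for 48 h. ABCB1 mRNA was measured by TaqMan qRT-PCR, normalized to ACTB/GAPDH/POLR2A.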
# [4] = read-out: ABC Transporter (ABCC3), ABCC3 (gene 8714); test: LTEA_HepaRG_ABCC3: Life Technologies and Expression Analysis (LTEA) Assay for ABC Transporter (ABCC3) using HepaRG (AID 2283462)
# How it was run: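 Human HepaRG, 48 h dosing, 8-pt half-log series from 100 uM, 0.5% DMSO vehicle, duplicates. ABCC3 mRNA by TaqMan qRT-PCR, housekeeping-normalized; bidirectional curve fit vs DMSO.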
# [5] = read-out: ABC Transporter (ABCC2), ABCC2 (gene 1244); test: LTEA_HepaRG_ABCC2: Life Technologies and Expression Analysis (LTEA) Assay for ABC Transporter (ABCC2) using HepaRG (AID 2283464)
# How it was run: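 HepaRG, 48 h post-plating; serum-free induction medium; cpd 8-pt, 100 uM top, half-log, 0.5% DMSO, duplicate, 48 h. Readout: ABCC2 mRNA by qRT-PCR, norm. ACTB/GAPDH/POLR2A. Bidirectional fit vs DMSO baseline.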
# [6] = read-out: Broad substrate specificity ATP-binding cassette transporter ABCG2 (Homo sapiens) (UniProt Q9UNQ0); test: LTEA_HepaRG_ABCG2: Life Technologies and Expression Analysis (LTEA) Assay for ABC Transporter (ABCG2) using HepaRG (AID 2283465)
# How it was run: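 Differentiated HepaRG cells in serum-free induction medium were exposed for 48 h, in duplicate, to eight half-log concentrations up to 100 uM in 0.5% DMSO. ABCG2 mRNA was measured by TaqMan qRT-PCR, normalized to ACTB, GAPDH and POLR2A, and fitted bidirectionally versus DMSO.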
# [7] = read-out: ATP-citrate lyase (ACLY), ACLY (gene 47); test: LTEA_HepaRG_ACLY: Life Technologies and Expression Analysis (LTEA) Assay for ATP-citrate lyase (ACLY) using HepaRG (AID 2283466)
# How it was run: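 Differentiated human HepaRG cells in serum-free induction medium exposed 48 h, in duplicate, to eight half-log concentrations from 100 uM top in 0.5% DMSO; ACLY mRNA measured by qRT-PCR, normalized to ACTB, GAPDH, POLR2A, fitted bidirectionally versus DMSO.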
# [8] = read-out: Peroxisomal acyl-coenzyme A oxidase 1 (ACOX1) gene, ACOX1 (gene 51); test: LTEA_HepaRG_ACOX1: Life Technologies and Expression Analysis (LTEA) Assay for Peroxisomal acyl-coenzyme A oxidase 1 (ACOX1) gene using HepaRG (AID 2283467)
# How it was run: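 Differentiated human HepaRG cells were exposed in duplicate for 48 h in serum-free induction medium to eight half-log concentrations up to 100 uM in 0.5% DMSO. ACOX1 mRNA was then quantified by TaqMan qRT-PCR, normalized to ACTB, GAPDH and POLR2A.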
# [9] = read-out: Alkaline Phosphatase, Placental (ALPP) gene, ALPP (gene 250); test: LTEA_HepaRG_ALPP: Life Technologies and Expression Analysis (LTEA) Assay for Alkaline Phosphatase, Placental (ALPP) gene using HepaRG (AID 2283468)
# How it was run: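 HepaRG, 48 h plating then 48 h dosing, serum-free induction medium, 0.5% DMSO. 8 conc, half-log, max 100 uM, duplicates. Endpoint: ALPP transcript by qRT-PCR, housekeeping-normalized; gain or loss fitted vs DMSO.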
# [10] = read-out: Bcl-2 (BAD) gene, BAD (gene 572); test: LTEA_HepaRG_BAD: Life Technologies and Expression Analysis (LTEA) Assay for Bcl-2 (BAD) gene using HepaRG (AID 2283469)
# How it was run: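 Differentiated human HepaRG cells in serum-free induction medium were exposed in duplicate for 48 h to eight concentrations (top 100 uM, half-log steps, 0.5% DMSO). BAD mRNA was quantified by qRT-PCR normalised to ACTB, GAPDH and POLR2A, with bidirectional fitting versus DMSO.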
# [11] = read-out: Bcl-2 (BAX) gene, BAX (gene 581); test: LTEA_HepaRG_BAX: Life Technologies and Expression Analysis (LTEA) Assay for Bcl-2 (BAX) gene using HepaRG (AID 2283470)
# How it was run: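 Differentiated HepaRG cells exposed 48 h in serum-free induction medium, eight half-log concentrations from 100 uM, in duplicate, 0.5% DMSO vehicle. BAX mRNA by TaqMan qRT-PCR, normalised to ACTB, GAPDH and POLR2A.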
# [12] = read-out: Alpha-fetoprotein (AFP) gene, AFP (gene 174); test: LTEA_HepaRG_AFP: Life Technologies and Expression Analysis (LTEA) Assay for Alpha-fetoprotein (AFP) gene using HepaRG (AID 2283472)
# How it was run: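 Differentiated human HepaRG cells exposed 48 h in serum-free induction medium, 8-point half-log series from 100 uM in 0.5% DMSO, duplicate. AFP mRNA by qRT-PCR, normalized to ACTB, GAPDH, POLR2A; bidirectional fit vs DMSO.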
# BCL2L11 (gene 10018) = test: LTEA_HepaRG_BCL2L11: Life Technologies and Expression Analysis (LTEA) Assay for Bcl-2 (BCL2L11) gene using HepaRG (AID 2283473)
# How it was run: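 Read-out is BCL2L11 transcript level by qRT-PCR, normalized to three housekeeping genes and fitted bidirectionally against 0.5% DMSO vehicle. HepaRG cells received chemicals for 48 h in serum-free induction medium, 100 uM down in half-log dilutions.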
# [13] = read-out: Apolipoprotein A-V (APOA5) gene, APOA5 (gene 116519); test: LTEA_HepaRG_APOA5: Life Technologies and Expression Analysis (LTEA) Assay for Apolipoprotein A-V (APOA5) gene using HepaRG (AID 2283474)
# How it was run: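 Readout is APOA5 transcript level by qRT-PCR on Fluidigm dynamic arrays, normalized to three housekeeping genes. HepaRG cultures received chemicals for 48 h at up to 100 uM (half-log steps, 0.5% DMSO), with gain or loss scored relative to DMSO.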
# [14] = read-out: Bcl-2 (BID) gene, BID (gene 637); test: LTEA_HepaRG_BID: Life Technologies and Expression Analysis (LTEA) Assay for Bcl-2 (BID) gene using HepaRG (AID 2283476)
# How it was run: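 Gene expression by qRT-PCR in HepaRG cells after 48 h exposure, duplicate wells, eight half-log concentrations topping at 100 uM in 0.5% DMSO. Normalized to ACTB, GAPDH, POLR2A; bidirectional fitting relative to DMSO.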
# Sequence of Broad substrate specificity ATP-binding cassette transporter ABCG2 (Homo sapiens) (Q9UNQ0 whole entry, looked up): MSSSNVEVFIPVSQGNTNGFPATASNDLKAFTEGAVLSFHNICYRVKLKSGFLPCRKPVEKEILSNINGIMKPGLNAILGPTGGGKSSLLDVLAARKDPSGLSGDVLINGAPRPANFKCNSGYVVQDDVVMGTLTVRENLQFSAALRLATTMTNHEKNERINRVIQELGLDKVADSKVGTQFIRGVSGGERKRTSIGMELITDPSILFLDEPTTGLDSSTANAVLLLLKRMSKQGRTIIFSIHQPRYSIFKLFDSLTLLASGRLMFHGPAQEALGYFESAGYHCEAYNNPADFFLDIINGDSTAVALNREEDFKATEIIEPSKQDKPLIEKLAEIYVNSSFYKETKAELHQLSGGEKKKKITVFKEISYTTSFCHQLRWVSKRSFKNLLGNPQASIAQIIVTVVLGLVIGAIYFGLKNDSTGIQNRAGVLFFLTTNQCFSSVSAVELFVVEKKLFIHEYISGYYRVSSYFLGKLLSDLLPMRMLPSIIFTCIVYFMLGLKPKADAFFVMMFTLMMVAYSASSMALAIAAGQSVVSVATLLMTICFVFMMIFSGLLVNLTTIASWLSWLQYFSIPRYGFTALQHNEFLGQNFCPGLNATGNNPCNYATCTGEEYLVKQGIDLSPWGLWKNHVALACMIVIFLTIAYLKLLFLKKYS
structure (smiles),measurement,setting,value
CCCN(CCC)c1c([N+](=O)[O-])cc(C(C)C)cc1[N+](=O)[O-],AC50,[1],0.234 µM (active)
same,outcome,[2],inactive
same,AC50,[3],50 µM (active)
same,AC50,[4],0.246 µM (active)
same,AC50,[5],18.3 µM (active)
same,AC50,[6],18.1 µM (active)
same,AC50,[7],0.129 µM (active)
same,outcome,[8],inactive
same,outcome,[9],inactive
same,outcome,[10],inactive
same,outcome,[11],inactive
same,AC50,[12],50 µM (active)
same,AC50,BCL2L11 (gene 10018),0.106 µM (active)
same,AC50,[13],0.123 µM (active)
same,AC50,[14],0.119 µM (active)
c1ccc2c(c1)Nc1ccccc1S2,outcome,[1],inactive
same,outcome,[2],inactive
same,outcome,[3],inactive
same,outcome,[4],inactive
same,outcome,[5],inactive
same,outcome,[6],inactive
same,outcome,[7],inactive
same,outcome,[8],inactive
same,outcome,[9],inactive
same,outcome,[10],inactive
same,outcome,[11],inactive
same,outcome,[12],inactive
same,outcome,BCL2L11 (gene 10018),inactive
same,outcome,[13],inactive
same,outcome,[14],inactive
CCOP(=S)(Oc1ccc([N+](=O)[O-])cc1)c1ccccc1 (stereo not drawn),outcome,[1],inactive
same,outcome,[2],inactive
same,AC50,[3],4.56 µM (active)
same,outcome,[4],inactive
same,AC50,[5],24 µM (active)
same,AC50,[6],12.7 µM (active)
same,outcome,[7],inactive
same,outcome,[8],inactive
same,AC50,[9],50 µM (active)
same,outcome,[10],inactive
same,outcome,[11],inactive
same,AC50,[12],29.4 µM (active)
same,outcome,BCL2L11 (gene 10018),inactive
same,outcome,[13],inactive
same,outcome,[14],inactive
O=[N+]([O-])c1ccc(Cl)c(Cl)c1,outcome,[1],inactive
same,outcome,[2],inactive
same,outcome,[3],inactive
same,outcome,[4],inactive
same,outcome,[5],inactive
same,outcome,[6],inactive
same,outcome,[7],inactive
same,outcome,[8],inactive
same,outcome,[9],inactive
same,outcome,[10],inactive
same,outcome,[11],inactive
same,outcome,[12],inactive
same,outcome,BCL2L11 (gene 10018),inactive
same,outcome,[13],inactive
same,outcome,[14],inactive
O=P1(N(CCCl)CCCl)NCCCO1 (stereo not drawn),outcome,[1],inactive
same,outcome,[2],inactive
same,outcome,[3],inactive
same,outcome,[4],inactive
same,outcome,[5],inactive
same,outcome,[6],inactive
same,outcome,[7],inactive
same,outcome,[8],inactive
same,outcome,[9],inactive
same,outcome,[10],inactive
same,outcome,[11],inactive
same,outcome,[12],inactive
same,outcome,BCL2L11 (gene 10018),inactive
same,outcome,[13],inactive
same,outcome,[14],inactive
ClC(Cl)(Cl)c1ccccc1,outcome,[1],inactive
same,outcome,[2],inactive
same,outcome,[3],inactive
same,outcome,[4],inactive
same,outcome,[5],inactive
same,outcome,[6],inactive
same,outcome,[7],inactive
same,outcome,[8],inactive
same,outcome,[9],inactive
same,outcome,[10],inactive
same,outcome,[11],inactive
same,outcome,[12],inactive
same,outcome,BCL2L11 (gene 10018),inactive
same,outcome,[13],inactive
same,outcome,[14],inactive
CCCCCCCc1ccc(O)cc1,outcome,[1],inactive
same,outcome,[2],inactive
same,outcome,[3],inactive
same,outcome,[4],inactive
same,outcome,[5],inactive
same,outcome,[6],inactive
same,outcome,[7],inactive
same,outcome,[8],inactive
same,outcome,[9],inactive
same,outcome,[10],inactive
same,outcome,[11],inactive
same,outcome,[12],inactive
same,outcome,BCL2L11 (gene 10018),inactive
same,outcome,[13],inactive
same,outcome,[14],inactive
CCOP(=S)(OCC)SCSCC,outcome,[1],inactive
same,outcome,[2],inactive
same,outcome,[3],inactive
same,outcome,[4],inactive
same,outcome,[5],inactive
same,outcome,[6],inactive
same,outcome,[7],inactive
same,outcome,[8],inactive
same,outcome,[9],inactive
same,outcome,[10],inactive
same,outcome,[11],inactive
same,outcome,[12],inactive
same,outcome,BCL2L11 (gene 10018),inactive
same,outcome,[13],inactive
same,outcome,[14],inactive
O=P(Oc1ccccc1)(Oc1ccccc1)Oc1ccccc1,outcome,[1],inactive
same,outcome,[2],inactive
same,AC50,[3],5.73 µM (active)
same,outcome,[4],inactive
same,AC50,[5],8.94 µM (active)
same,AC50,[6],8.36 µM (active)
same,AC50,[7],71.6 µM (active)
same,outcome,[8],inactive
same,outcome,[10],inactive
same,outcome,[11],inactive
same,AC50,[12],50 µM (active)
same,outcome,BCL2L11 (gene 10018),inactive
same,AC50,[13],50 µM (active)
same,outcome,[14],inactive
Cc1ccc(O)cc1C,outcome,[1],inactive
same,outcome,[2],inactive
same,outcome,[4],inactive
same,outcome,[5],inactive
same,outcome,[6],inactive
same,outcome,[7],inactive
same,outcome,[8],inactive
same,outcome,[9],inactive
same,outcome,[10],inactive
same,outcome,[11],inactive
same,outcome,[12],inactive
same,outcome,BCL2L11 (gene 10018),inactive
same,outcome,[13],inactive
same,outcome,[14],inactive
CCC(C)(C)c1ccc(O)cc1,outcome,[1],inactive
same,outcome,[2],inactive
same,outcome,[3],inactive
same,outcome,[4],inactive
same,outcome,[5],inactive
same,outcome,[6],inactive
same,outcome,[7],inactive
same,outcome,[8],inactive
same,outcome,[9],inactive
same,outcome,[10],inactive
same,outcome,[11],inactive
same,outcome,[12],inactive
same,outcome,BCL2L11 (gene 10018),inactive
same,outcome,[13],inactive
same,outcome,[14],inactive

# Source: PubChem BioAssay (EPA / NIEHS)
